# Laboratory results: PubChem BioAssay (EPA / NIEHS)
# Calls of active or inactive are those of the source. Rule for the calls: active = hit-call score of the fitted dose curve at least 0.9, where 1 is the maximum; inactive = score below 0.9.
# Key:
# [1] = ATG_CRE_CIS: Attagene CIS-FACTORIAL HepG2 Assay for human cAMP Responsive Element (CRE) binding protein 3 (AID 2282926); settings: HepG2 CRE cis-reporter, Attagene multiplexed mRNA; actives raise or lower the signal
# Method in brief: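 Readout: fluorescently labelled reporter transcripts resolved by capillary electrophoresis after RT-PCR, taken 24 h post-dosing in transfected HepG2. Endogenous transcription factor activity drives each cis-element reporter; gain or loss of signal fitted relative to DMSO control.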
# [2] = target: CCAAT/enhancer-binding protein beta (Homo sapiens) (UniProt P17676); test: ATG_C_EBP_CIS: Attagene CIS-FACTORIAL HepG2 Assay for human CCAAT/Enhancer Binding Protein (C/EBP) beta (AID 2282927); settings: HepG2 Attagene cis-factorial transcription factor reporter; actives raise or lower the signal
# Chain of CCAAT/enhancer-binding protein beta (Homo sapiens) (P17676 whole entry, looked up, the tested form may be a part): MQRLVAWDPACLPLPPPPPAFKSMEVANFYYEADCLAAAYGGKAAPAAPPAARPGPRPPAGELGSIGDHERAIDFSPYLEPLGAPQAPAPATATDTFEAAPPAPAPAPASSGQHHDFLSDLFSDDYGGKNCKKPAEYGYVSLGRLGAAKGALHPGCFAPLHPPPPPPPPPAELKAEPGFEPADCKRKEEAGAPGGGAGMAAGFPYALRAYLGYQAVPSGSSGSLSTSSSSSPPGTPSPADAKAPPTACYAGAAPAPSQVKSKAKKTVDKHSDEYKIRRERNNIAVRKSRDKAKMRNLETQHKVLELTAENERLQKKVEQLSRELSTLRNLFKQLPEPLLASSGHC
# Method in brief: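 Chemical-treated HepG2 cells (24 h) bearing cis-regulated reporter constructs were processed for total RNA, then reverse transcription, PCR amplification, fluorescent primer extension and fragment analysis; gain- and loss-of-signal were fitted against DMSO.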
# [3] = ATG_CMV_CIS: Attagene CIS-FACTORIAL HepG2 Assay for human CMV (Internal Marker) (AID 2282928); settings: HepG2 CMV promoter reporter, transcription factor profiling; actives raise or lower the signal;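 note: endpoint acts as a background internal control marker rather than a target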
# Method in brief: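 24 h chemical treatment, HepG2 with transient multi-reporter transfection; RNA → oligo(dT) RT → PCR → 6-FAM extension → HpaI digest → CE fluorescence. Bidirectional fit, DMSO negative control.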
# [4] = ATG_DR4_LXR_CIS: Attagene CIS-FACTORIAL HepG2 Assay for human Liver X Receptor (LXR), DR4 submotif (AID 2282929); settings: HepG2 Attagene DR4 cis-reporter, mRNA transcription; actives raise or lower the signal
# Method in brief: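 DR4 cis-reporter in HepG2, 24 h exposure. Detection: RT-PCR, 6-FAM labelling, CE fragment analysis. Endpoint fitted bidirectionally, DMSO = baseline.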
# [5] = target: Aryl hydrocarbon receptor (Homo sapiens) (UniProt P35869); test: ATG_Ahr_CIS: Attagene CIS-FACTORIAL HepG2 Assay for human Aryl Hydrocarbon Receptor (Ahr) (AID 2282930); settings: HepG2 AhR cis-factorial reporter transcription; actives raise or lower the signal
# Chain of Aryl hydrocarbon receptor (Homo sapiens) (P35869 whole entry, looked up): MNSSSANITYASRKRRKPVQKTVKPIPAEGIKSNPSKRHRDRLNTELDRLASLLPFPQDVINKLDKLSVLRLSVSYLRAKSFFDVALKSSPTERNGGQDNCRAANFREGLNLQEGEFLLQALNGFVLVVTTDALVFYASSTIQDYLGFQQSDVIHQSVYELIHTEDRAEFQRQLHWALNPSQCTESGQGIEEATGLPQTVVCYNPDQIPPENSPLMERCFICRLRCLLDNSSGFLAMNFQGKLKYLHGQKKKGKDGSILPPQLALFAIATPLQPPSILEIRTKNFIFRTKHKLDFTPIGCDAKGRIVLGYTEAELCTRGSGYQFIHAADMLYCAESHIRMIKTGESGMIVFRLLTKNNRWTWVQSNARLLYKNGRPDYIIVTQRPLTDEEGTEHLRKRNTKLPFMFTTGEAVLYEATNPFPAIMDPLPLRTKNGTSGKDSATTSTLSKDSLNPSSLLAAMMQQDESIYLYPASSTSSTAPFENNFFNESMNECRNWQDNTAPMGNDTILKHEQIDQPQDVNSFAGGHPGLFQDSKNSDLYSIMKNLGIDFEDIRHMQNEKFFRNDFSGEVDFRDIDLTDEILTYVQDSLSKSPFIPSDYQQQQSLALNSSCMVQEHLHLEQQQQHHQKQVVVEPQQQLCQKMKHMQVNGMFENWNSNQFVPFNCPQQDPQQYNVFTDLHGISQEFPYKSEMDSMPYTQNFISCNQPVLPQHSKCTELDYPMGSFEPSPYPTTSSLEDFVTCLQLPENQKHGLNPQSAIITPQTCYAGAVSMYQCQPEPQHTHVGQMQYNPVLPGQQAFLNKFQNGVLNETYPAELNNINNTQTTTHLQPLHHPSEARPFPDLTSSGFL
# Method in brief: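 Following 24 h of chemical dosing, transfected HepG2 liver cells with cis-driven reporter units were lysed for RNA; reporter mRNA was quantified via RT-PCR and capillary electrophoresis, and responses fitted bidirectionally from DMSO.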
# [6] = ATG_AP_1_CIS: Attagene CIS-FACTORIAL HepG2 Assay for human Activator Protein 1 (AP-1) (AID 2282931); settings: HepG2 Attagene cis-factorial AP-1 reporter mRNA; actives raise or lower the signal
# Method in brief: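 Cis-regulated reporter units transiently expressed in HepG2 report endogenous transcription-factor activity. Signal: reporter mRNA at 24 h, via RT-PCR and fluorescent capillary electrophoresis. Endpoint derived by bidirectional fitting, DMSO as negative control.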
# [7] = ATG_BRE_CIS: Attagene CIS-FACTORIAL HepG2 Assay for human Bone Morphogenetic Protein (BMP) Response Element (BRE) (AID 2282933); settings: HepG2 BMP response element reporter, Attagene transcription factor profiling; actives raise or lower the signal
# Method in brief: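 Endogenous transcription factor activity at a BMP response element was monitored in transfected HepG2 cells 24 h after dosing. Fluorescent RT-PCR products were resolved by capillary electrophoresis, and activity was fitted in both directions versus DMSO.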
# [8] = target: Transcription factor E2F1 (Homo sapiens) (UniProt Q01094); test: ATG_E2F_CIS: Attagene CIS-FACTORIAL HepG2 Assay for human E2F Transcription Factor 1 (AID 2282935); settings: HepG2 Attagene cis-reporter, E2F reporter RNA transcripts; actives raise or lower the signal
# Chain of Transcription factor E2F1 (Homo sapiens) (Q01094 whole entry, looked up): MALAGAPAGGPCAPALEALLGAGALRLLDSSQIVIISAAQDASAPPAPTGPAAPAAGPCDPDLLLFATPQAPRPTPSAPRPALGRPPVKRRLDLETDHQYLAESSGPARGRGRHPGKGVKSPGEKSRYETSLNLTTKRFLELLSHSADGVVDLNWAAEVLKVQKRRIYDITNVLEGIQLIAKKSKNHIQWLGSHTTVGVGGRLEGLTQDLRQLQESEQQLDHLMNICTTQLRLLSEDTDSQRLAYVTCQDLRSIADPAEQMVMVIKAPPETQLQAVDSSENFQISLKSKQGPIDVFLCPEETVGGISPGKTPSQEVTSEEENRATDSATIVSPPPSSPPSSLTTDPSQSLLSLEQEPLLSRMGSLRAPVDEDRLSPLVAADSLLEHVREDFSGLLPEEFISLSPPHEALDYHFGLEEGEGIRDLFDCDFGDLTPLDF
# Method in brief: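 First, HepG2 cells were transfected with reporter transcription units. Next, they were dosed for 24 h. Then RNA was isolated, converted to cDNA, PCR-amplified, FAM-labeled, HpaI-digested and analyzed by capillary electrophoresis.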
# [9] = ATG_E_Box_CIS: Attagene CIS-FACTORIAL HepG2 Assay for human Enhancer Box (E-box) (AID 2282936); settings: HepG2 E-box cis-reporter transcription, actives raise or lower the signal
# Method in brief: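 Endogenous transcription factor activity was sensed in human HepG2 liver cells through transfected cis-promoter reporter units. After 24 h of dosing, total RNA was reverse-transcribed and reporter cDNA resolved by capillary electrophoresis.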
# [10] = ATG_M_61_CIS: Attagene CIS-FACTORIAL HepG2 Assay for M61 Transcription Factor (Internal Marker) (AID 2282937); settings: HepG2 Attagene CIS-FACTORIAL M61 internal marker reporter; actives raise or lower the signal
# Method in brief: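 Background-control endpoint: HepG2 cells with cis-regulated reporter constructs, 24 h exposure, reporter mRNA detected via fluorescent primer extension and capillary electrophoresis; values from bidirectional fitting with DMSO baseline.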
# [11] = ATG_EGR_CIS: Attagene CIS-FACTORIAL HepG2 Assay for human Early Growth Response 1 (EGR1) (AID 2282938); settings: HepG2 Attagene CIS-FACTORIAL EGR reporter mRNA; actives raise or lower the signal
# Method in brief: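 Endpoint derived by bidirectional fitting versus DMSO vehicle. Method: cis-promoter reporter units transfected into HepG2, 24 h dosing, RNA isolation, RT-PCR with 6-FAM primer extension and HpaI digestion, then capillary electrophoresis fluorescence detection.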
# [12] = ATG_M_19_CIS: Attagene CIS-FACTORIAL HepG2 Assay for M19 Transcription Factor (Internal Marker) (AID 2282939); settings: HepG2 Attagene CIS-FACTORIAL M19 internal marker reporter; actives raise or lower the signal
# Method in brief: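 Background-control endpoint from a multiplexed HepG2 reporter panel. Cells carrying cis-regulated reporter constructs are treated 24 h, then reporter transcripts are amplified, fluorescently labelled and sized by capillary electrophoresis. DMSO defines baseline.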
# [13] = ATG_Ets_CIS: Attagene CIS-FACTORIAL HepG2 Assay for human Erythroblast Transformation Specific (ETS) (AID 2282941); settings: HepG2 ETS cis-reporter transcription, actives raise or lower the signal
# Method in brief: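 Cis-regulated reporter mRNA induction in HepG2 (transient transfection), 24 h exposure, RT-PCR plus capillary electrophoresis detection; DMSO serves as negative control and baseline.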
# [14] = target: Hepatocyte nuclear factor 3-beta (Homo sapiens) (UniProt Q9Y261); test: ATG_FoxA2_CIS: Attagene CIS-FACTORIAL HepG2 Assay for human Forkhead box A2 (FOXA2) (AID 2282942); settings: HepG2 cis-reporter transcription factor activity, 24 h; actives raise or lower the signal
# Chain of Hepatocyte nuclear factor 3-beta (Homo sapiens) (Q9Y261 whole entry, looked up): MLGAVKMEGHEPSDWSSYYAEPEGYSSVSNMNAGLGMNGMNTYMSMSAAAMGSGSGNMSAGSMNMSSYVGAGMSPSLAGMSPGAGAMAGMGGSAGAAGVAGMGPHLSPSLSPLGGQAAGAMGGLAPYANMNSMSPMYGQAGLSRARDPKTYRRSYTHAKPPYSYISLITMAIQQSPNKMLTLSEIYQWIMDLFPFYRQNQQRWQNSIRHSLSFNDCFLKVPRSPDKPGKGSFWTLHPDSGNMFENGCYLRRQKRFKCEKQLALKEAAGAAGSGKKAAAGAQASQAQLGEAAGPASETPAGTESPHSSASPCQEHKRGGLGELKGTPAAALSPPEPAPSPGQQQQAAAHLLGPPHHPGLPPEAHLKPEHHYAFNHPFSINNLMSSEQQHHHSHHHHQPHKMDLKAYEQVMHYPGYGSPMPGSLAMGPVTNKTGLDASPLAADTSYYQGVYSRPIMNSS
# Method in brief: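 Measured: reporter mRNA induction or loss in HepG2 transiently carrying multiple cis-regulated reporter units, 24 h after dosing. Quantified by RT-PCR plus capillary electrophoresis, normalised to DMSO.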
# [15] = ATG_FoxO_CIS: Attagene CIS-FACTORIAL HepG2 Assay for human Forkhead box O (FoxO) (AID 2282943); settings: HepG2 Attagene cis-reporter, FoxO element, mRNA; actives raise or lower the signal
# Method in brief: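 24 h chemical exposure, HepG2 with transient cis-MRTU transfection. RNA extraction, oligo(dT) RT, reporter-specific PCR, primer-extension labelling, HpaI digestion, CE fragment analysis; bidirectional fit, DMSO baseline.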
# [16] = ATG_GATA_CIS: Attagene CIS-FACTORIAL HepG2 Assay for human GATA Binding Protein (AID 2282944); settings: HepG2 GATA cis-element reporter, Attagene multiplex mRNA; actives raise or lower the signal
# Method in brief: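 Endogenous transcription factor activity was captured through cis-promoter-driven reporters in transfected HepG2 cells. After 24 h exposure, reporter transcripts were quantified by RT-PCR with fluorescent capillary electrophoresis, and responses fitted both directions against DMSO.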
# [17] = ATG_GLI_CIS: Attagene CIS-FACTORIAL HepG2 Assay for human Zinc Finger Protein GLI1 (AID 2282945); settings: HepG2, Attagene cis-factorial reporter mRNA, GLI element; actives raise or lower the signal
# Method in brief: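 HepG2 cells transiently transfected with cis-promoter multiplexed reporter units report endogenous transcription factor activity. After 24 h chemical exposure, reporter mRNA was quantified by RT-PCR, 6-FAM labelling, HpaI digestion and capillary electrophoresis, with bidirectional fitting against DMSO.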
# [18] = ATG_AP_2_CIS: Attagene CIS-FACTORIAL HepG2 Assay for human Activator Protein 2 (AP-2) (AID 2282932); settings: HepG2 AP-2 cis-reporter, Attagene transcription factor profiling; actives raise or lower the signal
# Method in brief: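 Cells (HepG2) transfected with promoter-driven reporter constructs, treated 24 h. Total RNA reverse-transcribed, reporter cDNA PCR-amplified, FAM-labelled by primer extension, digested, resolved by capillary electrophoresis. Activity fitted both directions versus DMSO.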
# [19] = ATG_ERE_CIS: Attagene CIS-FACTORIAL HepG2 Assay for Estrogen Response Element (ERE) (AID 2282940); settings: HepG2 ERE cis-reporter, Attagene RNA transcript; actives raise or lower the signal
# Method in brief: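 Cells used were human hepatoma HepG2, transfected with multiple reporter transcription units under cis-regulatory promoters. Reporter mRNA, read 24 h post-dosing via fluorescent RT-PCR products on capillary electrophoresis, was fitted bidirectionally relative to DMSO.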
structure (smiles),measurement,setting,value
Cc1ccc(C(=O)O)o1,outcome,[1],inactive
same,outcome,[2],inactive
same,outcome,[3],inactive
same,outcome,[4],inactive
same,outcome,[5],inactive
same,outcome,[6],inactive
same,outcome,[7],inactive
same,outcome,[8],inactive
same,outcome,[9],inactive
same,outcome,[10],inactive
same,outcome,[11],inactive
same,outcome,[12],inactive
same,outcome,[13],inactive
same,outcome,[14],inactive
same,outcome,[15],inactive
same,outcome,[16],inactive
same,outcome,[17],inactive
CC(=O)[O][Al][O]C(C)=O,outcome,[1],inactive
same,outcome,[2],inactive
same,outcome,[3],inactive
same,outcome,[4],inactive
same,outcome,[5],inactive
same,outcome,[18],inactive
same,outcome,[7],inactive
same,outcome,[8],inactive
same,outcome,[9],inactive
same,outcome,[10],inactive
same,outcome,[11],inactive
same,outcome,[12],inactive
same,outcome,[19],inactive
same,outcome,[13],inactive
same,outcome,[14],inactive
same,outcome,[16],inactive
same,outcome,[17],inactive
O=C(Oc1ccccc1)c1ccc(O)cc1,outcome,[1],inactive
same,outcome,[2],inactive
same,outcome,[3],inactive
same,outcome,[4],inactive
same,outcome,[5],inactive
same,outcome,[6],inactive
same,outcome,[7],inactive
same,outcome,[8],inactive
same,outcome,[9],inactive
same,outcome,[10],inactive
same,outcome,[11],inactive
same,outcome,[12],inactive
same,outcome,[13],inactive
same,outcome,[14],inactive
same,outcome,[15],inactive
same,outcome,[16],inactive
same,outcome,[17],inactive
CNCCCC12CCC(c3ccccc31)c1ccccc12,outcome,[1],inactive
same,outcome,[2],inactive
same,AC50,[3],11.1 µM (active)
same,AC50,[4],11.1 µM (active)
same,outcome,[5],inactive
same,outcome,[6],inactive
same,outcome,[8],inactive
same,outcome,[9],inactive
same,outcome,[10],inactive
same,AC50,[11],15.7 µM (active)
same,outcome,[12],inactive
same,outcome,[19],inactive
same,AC50,[13],11.1 µM (active)
same,outcome,[14],inactive
same,outcome,[15],inactive
same,outcome,[16],inactive
same,AC50,[17],15.7 µM (active)
Clc1nc(C(Cl)(Cl)Cl)c(Cl)c(Cl)c1Cl,outcome,[1],inactive
same,outcome,[2],inactive
same,AC50,[3],24.9 µM (active)
same,AC50,[4],18 µM (active)
same,AC50,[5],12.6 µM (active)
same,outcome,[18],inactive
same,outcome,[7],inactive
same,AC50,[8],22.6 µM (active)
same,outcome,[9],inactive
same,outcome,[10],inactive
same,outcome,[11],inactive
same,outcome,[12],inactive
same,outcome,[19],inactive
same,AC50,[13],54.2 µM (active)
same,outcome,[14],inactive
same,outcome,[15],inactive
same,AC50,[16],58.8 µM (active)
same,AC50,[17],55.8 µM (active)
CCCCCCCCCCC(CO)CCCCCCCC (stereo unspecified),outcome,[1],inactive
same,outcome,[2],inactive
same,outcome,[3],inactive
same,outcome,[4],inactive
same,outcome,[5],inactive
same,outcome,[6],inactive
same,outcome,[7],inactive
same,outcome,[8],inactive
same,outcome,[9],inactive
same,outcome,[10],inactive
same,outcome,[11],inactive
same,outcome,[12],inactive
same,outcome,[13],inactive
same,outcome,[14],inactive
same,outcome,[15],inactive
same,outcome,[16],inactive
same,outcome,[17],inactive
N#Cc1ccccc1,outcome,[1],inactive
same,outcome,[2],inactive
same,outcome,[3],inactive
same,outcome,[4],inactive
same,outcome,[5],inactive
same,outcome,[18],inactive
same,outcome,[7],inactive
same,outcome,[8],inactive
same,outcome,[9],inactive
same,outcome,[10],inactive
same,outcome,[11],inactive
same,outcome,[12],inactive
same,outcome,[13],inactive
same,outcome,[14],inactive
same,outcome,[16],inactive
same,outcome,[17],inactive
Cc1c(Cl)c(=O)oc2cc(O)ccc12,outcome,[1],inactive
same,AC50,[2],129 µM (active)
same,AC50,[3],63 µM (active)
same,outcome,[4],inactive
same,outcome,[5],inactive
same,outcome,[6],inactive
same,outcome,[8],inactive
same,outcome,[9],inactive
same,outcome,[10],inactive
same,outcome,[11],inactive
same,outcome,[12],inactive
same,outcome,[13],inactive
same,outcome,[14],inactive
same,outcome,[15],inactive
same,outcome,[16],inactive
same,outcome,[17],inactive
CC(C)(C#N)c1cc(Cn2cncn2)cc(C(C)(C)C#N)c1,outcome,[1],inactive
same,outcome,[2],inactive
same,outcome,[3],inactive
same,outcome,[4],inactive
same,outcome,[5],inactive
same,outcome,[18],inactive
same,outcome,[7],inactive
same,outcome,[8],inactive
same,outcome,[9],inactive
same,outcome,[10],inactive
same,outcome,[11],inactive
same,outcome,[13],inactive
same,outcome,[14],inactive
same,outcome,[15],inactive
same,outcome,[16],inactive
same,outcome,[17],inactive
